Reference: PubChem BioAssay (Tox21)
Results filed as inconclusive are left out. Entries that show only a call come without a potency. A number with no mark means an inactive call. The source made the active and inactive calls. Calls come from the whole dose curve; as a rule, active = well fitted cell-killing curve with a large enough effect in the repeat runs; inconclusive = weak or mixed curves, or effect the other way; inactive = flat fitted curve, though single readings scatter.

assay: qHTS RealTime-Glo MT Cell Viability Assay in HEK293 cells - 8 hour (AID 1224887); settings: RealTime-Glo luminescence; series mostly up to 76.8 µM; note: nearly all actives have a fitted effect of over 50% in size; for activity change, negative = cytotoxicity: top concentration of the series differs between compounds
Text: U.S. Tox21 Program National Center for Advancing Translational Sciences [NCATS] NIH Chemical Genomics Center [NCGC] U.S. Environmental Protection Agency [EPA] National Institutes of Environmental Health Sciences [NIEHS] National Toxicology Program [NTP] U.S. Food and Drug Administration [FDA] Tox21 Assay Overview: Measure of cell viability is critical in the cell-base assay. Analysis of cell viability is necessary for the characterization of cell responses to cytotoxic drugs and environmental stress. A RealTime-Glo MT Cell Viability Assay to monitor cell viability in real time of continues cell culture during 40 hours of compound treatment was used to screen Tox21 10K library compounds in Hek293 cells. The RealTime-Glo MT Cell Viability Assay is a nonlytic, homogeneous, bioluminescent method to measure cell viability in real time using a simple, plate-based method. The assay involves adding NanoLuc luciferase and a cell-permeant prosubstrate to cells in culture. Viable cells reduce the proprietary prosubstrate to generate a substrate for NanoLuc luciferase. This substrate diffuses from cells into the surrounding culture medium, where it is rapidly used by the NanoLuc Enzyme to produce a luminescent signal. The signal correlates with the number of viable cells, making the assay well suited for cytotoxicity studies.
Tox21 Assay Protocol Summary: The mixture of Hek293 cell suspension and reagents were dispensed at 600cells/6 ul/well in 1536-well tissue culture treated black solid bottom plates using a Multidrop dispenser. After the assay plates were incubated at a 37 C/5% CO2 incubator for 5 hours, 23 nL of compounds dissolved in DMSO, positive and negative controls was transferred to the assay plate by a pintool work station. The plates were incubated at 37 C for 40 hours. The luminescence intensity were measured at 0h, 8h, 16h, 24h, 32h and 40h time points using ViewLux plate reader during compound treatment.
Potency is the fitted concentration of half-maximal effect.

Structure (SMILES) | Potency | activity change, negative = cytotoxicity
Cc1ncc(CO)c(C=O)c1O | inactive | 
CCCCCCCCCCCCCCCCCCOS(=O)(=O)O | inactive | 
O=C(O)CNCC(=O)O |  | -7.77% [at 6.97 µM]
CCOc1ccc(N=Nc2ccc(/C=C/c3ccc(N=Nc4ccc(OCC)cc4)cc3S(=O)(=O)O)c(S(=O)(=O)O)c2)cc1 | inactive | 
C=CCOc1ccccc1OCC(O)CNC(C)C (stereo not given) | inactive | 
CCCCO | inactive | 
CCCCCCc1ccc(-c2ccc(C#N)cc2)cc1 | inactive | 
COc1ccc(C(=O)N2CCN(CC(=O)N3CCOCC3)CC2)cc1 | inactive | 
CCCNCC(O)COc1ccccc1C(=O)CCc1ccccc1 (stereo not given) | 2.13 µM (active) | 
CCN(CC)CCOC(=O)C(Cc1cccc2ccccc12)CC1CCCO1 (stereo not given) | inactive | 
C[N+]1(CC2COC(c3ccccc3)(C3CCCCC3)O2)CCCCC1 (stereo not given) | inactive | 
COC(=O)c1ccc(I)cc1S(=O)(=O)NC(=O)Nc1nc(C)nc(OC)n1 | inactive | 
CCOC(=O)Cc1cccc2ccccc12 | inactive | 
CCCCCCCCCCCCCCCCOS(=O)(=O)O | inactive | 
CC(=O)[O][Al][O]C(C)=O | inactive | 
COc1cc2nc(N(C)CCCNC(=O)C3CCCO3)nc(N)c2cc1OC (stereo not given) | inactive | 
CCOC(=O)c1cccnc1 | inactive | 
CCOCC(O)COc1ccc(NC(=O)CC[S+](C)C)cc1 (stereo not given) | inactive | 
CC(COCCO)OCCO (stereo not given) | inactive | 
CCNc1cc(O)ccc1C | inactive | 

Structure (SMILES) | Potency | activity change, negative = cytotoxicity
CCCCCC[C@@H](O)C/C=C\CCCCCCCC(=O)OC | inactive | 
CCc1cc(C2=C(C(=O)O)N(c3ccccc3C(F)(F)F)S(=O)(=O)c3ccccc32)cc2c1OCO2 | inactive | 
CC1=CC=C(C(C)C)CC1 | inactive | 
CCCCCCCCCCO[C@@H]1O[C@H](CO)[C@@H](O)[C@H](O)[C@H]1O | inactive | 
ClCCOCCOCCCl | inactive | 
CCOC(=O)C(=O)CCc1ccccc1 | inactive | 
CCCCC1=NC2(CCCC2)C(=O)N1Cc1ccc(-c2ccccc2-c2nn[nH]n2)cc1 | inactive | 
Cc1cc(N)c2cc(NC(=O)Nc3ccc4nc(C)cc(N)c4c3)ccc2n1 | inactive | 
CCCOC(C(=O)OC1CCN(C)CC1)(c1ccccc1)c1ccccc1 | inactive | 
CCOC(=O)C1=C[C@]2(CC)CCCN3CCc4c(n1c1ccccc41)[C@@H]32 | inactive | 
CN(C)CCN(Cc1ccccc1)c1ccccn1 | inactive | 
COc1cc(C(=O)OCCCN2CCCN(CCCOC(=O)c3cc(OC)c(OC)c(OC)c3)CC2)cc(OC)c1OC | 9.52 µM (active) | 
CC(C)OC(=O)C(C)N(C(=O)c1ccccc1)c1ccc(F)c(Cl)c1 (stereo not given) | inactive | 
Nc1c(CC(=O)O)cccc1C(=O)c1ccc(Br)cc1 | inactive | 
CCO[Si](CCCCl)(OCC)OCC | inactive | 
Cc1ccc(N=Nc2c(O)c(C(=O)O)cc3ccccc23)c(S(=O)(=O)O)c1 | inactive | 
Nc1ncn([C@H]2C[C@H](O)[C@@H](CO)O2)c(=O)n1 | inactive | 
CC(CC=O)c1ccccc1 (stereo not given) | inactive | 
NC(=O)C(c1ccccc1)(c1ccccc1)[C@@H]1CCN(CCc2ccc3c(c2)CCO3)C1 | inactive | 
C[N+]1(C)CCC(OC(=O)C(O)(c2ccccc2)C2CCCC2)C1 (stereo not given) | inactive | 
